# Compound activity from PubChem BioAssay.
# The entries come from a sample that favours hits as a whole.
# TDP1 cell noCPT – qHTS for Inhibitors of human tyrosyl-DNA phosphodiesterase 1 (TDP1): qHTS in cells in absence of CPT; Potency, µM (titrated, usually from 46.2 µM), inactives show at the highest dose activity change, negative = growth inhibition, hits mostly inhibitors; DT40 Tdp1-/- hTDP1 cells, no CPT, ATP luminescence, 48 h; AID 686978, 2013; 420,000 compounds, 15% hits; further: potency means the concentration at half of the fitted maximal effect; nearly all actives have a fitted effect of over 55% in size
#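 Camptothecin absent (DMSO only). Human TDP1-complemented DT40 knockout cells, 400 cells/well, 37 °C for minimum 48 hr; ATP measured via CellTiter-Glo, 30 min dark incubation, luminescence.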
# HT1080 IDH1KD tx – qHTS for induction of synthetic lethality in tumor cells producing 2HG: qHTS for the HT-1080-IDH1KD cell line | HT-1080 IDH1 knockdown viability, ATP luminescence, 48 h | Potency, µM (titrated, usually from 46.1 µM), inactives show top-dose activity, negative = toxicity, most hits filed as cytotoxic | 360,000 compounds, 2% hits;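 further: potency means the concentration at half of the fitted maximal effect; 0% = DMSO wells and -100% = cell-free medium wells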
#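 % activity derives from luminescence (CellTiter-Glo), normalised to DMSO and no-cell wells. HT-1080-IDH1KD cells, 750/well, had 48 h compound exposure at 37 °C.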
# IL1B secr inh – qHTS for Inhibitors of Inflammasome Signaling: IL-1-beta AlphaLISA Primary Screen | activity change, % at 57.5 µM | THP-1 LPS/ATP IL-1B secretion, AlphaLISA, 16 h; stronger effect = lower value | AID 743279, 2014 | 360,000 compounds, 4.7% hits; in the data active means activity change below about -50%; inconclusive means mostly about -30% to -49%
#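 THP-1 cells pretreated 1 hr with compounds (up to 57.5 uM final), then stimulated with LPS (250 ng/mL final) plus ATP (1.25 mM final); secreted IL-1B measured by AlphaLISA after 16 hr, decreased signal indicating inhibition.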
# ALOX12 inh – Primary qHTS assay for inhibitors of human arachidonate 12S-lipoxygenase (ALOX12): Round 2. Polyunsaturated fatty acid lipoxygenase ALOX12 (Homo sapiens), P18054. Potency, µM (doses to about 108 µM), inactives show at the highest dose activity change, negative = inhibition, usual class: inhibitors. 580,000 compounds, 1.1% hits. purified 12hLO, xylenol orange hydroperoxide absorbance; further: potency means the concentration at half of the fitted maximal effect
# Target sequence (P18054 whole entry, looked up): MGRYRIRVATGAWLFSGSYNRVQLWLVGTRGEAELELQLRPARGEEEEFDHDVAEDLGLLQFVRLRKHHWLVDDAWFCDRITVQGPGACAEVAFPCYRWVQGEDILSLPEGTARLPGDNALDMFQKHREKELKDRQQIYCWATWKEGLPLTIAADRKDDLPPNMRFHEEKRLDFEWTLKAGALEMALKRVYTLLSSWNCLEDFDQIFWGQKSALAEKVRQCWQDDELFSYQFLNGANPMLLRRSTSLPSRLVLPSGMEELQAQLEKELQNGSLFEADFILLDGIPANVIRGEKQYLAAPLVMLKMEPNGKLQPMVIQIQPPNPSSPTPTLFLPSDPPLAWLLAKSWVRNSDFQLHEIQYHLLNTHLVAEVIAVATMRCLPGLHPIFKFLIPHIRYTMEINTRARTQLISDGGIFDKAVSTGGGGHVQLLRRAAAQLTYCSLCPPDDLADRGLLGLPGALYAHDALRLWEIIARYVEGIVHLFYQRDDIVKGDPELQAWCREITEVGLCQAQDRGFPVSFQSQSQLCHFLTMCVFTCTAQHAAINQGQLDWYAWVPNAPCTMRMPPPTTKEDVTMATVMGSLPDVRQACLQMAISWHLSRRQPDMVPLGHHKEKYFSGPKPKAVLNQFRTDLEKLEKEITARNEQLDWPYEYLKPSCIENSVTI
#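 Hydroperoxide product was detected by ferrous iron/xylenol orange as the 573 to 405 nm absorbance ratio. Arachidonic acid at 40 uM (final) was turned over for 30 min at room temperature by 150 nM human 12hLO, pH 7.0 Hepes buffer, after 15 min compound preincubation.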
# DT40 TDP1 CPT – qHTS for Inhibitors of human tyrosyl-DNA phosphodiesterase 1 (TDP1): qHTS in cells in presence of CPT. chicken DT40 Tdp1-/-;hTDP1 cells + 20 nM CPT, ATP luminescence, 48 h. AID 686979, 2013. 420,000 compounds, 12% hits. Potency, µM (doses to about 46.2 µM), for inactives: top-dose activity change, negative = growth inhibition, most hits filed as inhibitors; further: potency means the concentration at half of the fitted maximal effect; nearly all actives have a fitted effect of over 55% in size
#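 Chicken DT40 Tdp1-/- cells complemented with human TDP1, 400 cells/well, exposed to compounds plus 20 nM camptothecin for at least 48 h at 37 C; viability read as ATP content by CellTiter-Glo luminescence.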
# HT1080NT lethal – qHTS for induction of synthetic lethality in tumor cells producing 2HG: qHTS for the HT-1080-NT fibrosarcoma cell line; Potency, µM (titrated, usually from 46.1 µM), for inactives: at the top dose activity, negative = less viability, usual class: cytotoxic; 360,000 compounds, 1.6% hits; HT-1080-NT fibrosarcoma viability, CellTiter-Glo ATP luminescence, 48 h;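 further: NT is the 2HG producing partner of a matched IDH1 knockdown line; potency means the concentration at half of the fitted maximal effect; 0% = DMSO-treated cells and -100% = media-only wells without cells; nearly all actives have a fitted effect of over 55% in size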
#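 Viability by CellTiter-Glo luminescence after 48 h compound exposure at 37C of HT-1080-NT cells (750/well, RPMI, 5% FBS). % activity scaled between DMSO wells and medium-only wells, then curve-fitted and categorized by curve class.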
# Starred values were filed as active, the others as inactive; u = inconclusive; x = no result given; [ ] = remark or other dose. Unless noted, the call rests on the fitted dose curve; in most records, active means well fitted curve in the direction sought with a large enough effect; inconclusive means small, poorly fitted or top-dose-only effect, or another doubt; inactive means no such curve, though single readings can be large; an effect the other way counts as inactive or inconclusive. Unless noted, on the % scale 0 is the no-effect control and ±100 the full control effect.
SMILES,TDP1 cell noCPT,HT1080 IDH1KD tx,IL1B secr inh,ALOX12 inh,DT40 TDP1 CPT,HT1080NT lethal
Clc1ccc(CN2CCCCCCC2)cc1,-25.5%,8.4%,-20.3,u,-17.6%,17.9%
Cc1cc(C)cc(Cn2c3ccc(NC(=O)NCCc4cccs4)cc3c(=O)n2C)c1,u,u,0.4,u,16.4µM*,-21.4%
C=CCn1c(SCC(=O)NCCCC)nc2scc(-c3ccco3)c2c1=O,u,-12.3%,-68.5*,u,u,-13.6%
CN1CC[C@]23c4ccccc4N[C@H]1[C@]21CCN(C)[C@H]3Nc2ccccc21,7.1%,-1.8%,-21.1,-13.3%,-0.1%,16.3%
COc1cccc(NC(=O)Cn2c(SCC(=O)N3CCOCC3)nc3ccccc32)c1,-9.2%,-3.0%,-13.7,14.2%,-4.9%,25.7%
COC(=O)CCN(Cc1ccccc1)S(=O)(=O)c1ccccc1Br,u,4.0%,36.8,7.1%,-3.4%,11.5%
Cc1cccc(N2CCN(CC3CCCCC3)CC2)c1C,-27.1%,-12.3%,23.2,-12.1%,u,-5.6%
COc1ccccc1NC(=O)CN1C(=O)COc2ccc(S(=O)(=O)N3CCOCC3)cc21,1.0%,9.9%,-6.7,8.1%,-19.3%,-1.1%
Cc1cc(C(=O)N(C)C2CCS(=O)(=O)C2)c2ccc(F)cc2n1 (stereo not drawn),x,x,x,3.6%,x,x
O=C(NCc1ccco1)c1cnn2c(C(F)F)cc(-c3ccccc3)nc12,-25.7%,-2.3%,-3.8,-9.1%,-29.5%,-0.2%
Cc1nc2cc(-c3ccccc3)nn2c(C)c1CCC(=O)NC(C)c1ccc2c(c1)OCCO2 (stereo not drawn),18.4µM*,-2.2%,9.1,3.4%[57.4 µM],u,-5.7%
CNC(=O)[C@@H]1C[C@H](Oc2cccnc2)CN1C(=O)C1CCCC1,x,x,x,15.4%,x,x
Cc1cc(Br)cc(C)c1C(=O)O,x,x,x,-23.2%,x,x
Cc1ccc(OCC(=O)Nc2ccccc2C(=O)OCc2cc(=O)n3c(C)csc3n2)cc1,20.6µM*,x,x,-25.7%,16.4µM*,x
COc1ccc(C(=O)COC(=O)c2cccc(NC(=O)c3ccc(OC)c(OC)c3)c2)cc1,10.3µM*,x,x,-25.5%,18.4µM*,x
CCOc1ccc(CCNC(=O)c2cnc3c(-c4ccc(F)cc4)c(C)nn3c2C)cc1OCC,18.4µM*,x,x,-34.4%,16.4µM*,x
CCCCCSc1nc2c(c(=O)n(C)c(=O)n2C)n1C/C=C/c1ccccc1,x,x,x,1.7%,x,x
COc1ccc(NC(=O)c2c(NC(=O)CNCc3ccco3)sc3c2CCC3)c(OC)c1,20.6µM*,-0.5%,-0.5,61.1%,u,-0.6%
CCOc1nc2ccccc2cc1C=O,2.59µM*,-28.8%,55.4,2.5%,2.31µM*,-15.0%
CCC(C)OC(=O)Cn1nnc2sc3c(c2c1=O)CCCC3 (stereo not drawn),x,x,x,11.7%,x,x
O=C(NCC1CC1)C1(C(F)(F)F)CC(CCCO)CCCO1 (stereo not drawn),5.4%,13.3%,17.2,23.8%,-4.1%,-0.3%
COc1ccc(CNC(=O)C2CCN(S(=O)(=O)c3ccccc3)CC2)cc1,-1.8%,-0.4%,-3.6,-4.8%,-1.0%,-0.3%
Cc1ccc2cc(CN(CCN3CCOCC3)Cc3nnnn3Cc3ccco3)c(=O)[nH]c2c1C,-24.5%,7.2%,-2.1,13.5%,u,4.4%
CC1CC(C)CN(C(=O)C(NS(=O)(=O)c2ccc(Br)s2)c2ccccc2)C1 (stereo not drawn),14.6µM*,u,2.4,-18.2%,18.4µM*,-25.8%
Cc1ccc(-c2nnn(Cc3coc(-c4ccccc4)n3)n2)cc1,x,x,x,-27.9%,x,x
O=C(NC(=S)NNC(=O)c1cnccn1)c1ccc(F)cc1,5.17µM*,u,85.4,u,3.26µM*,u
CC(=O)c1ccc(N2CCN(C(=S)Nc3ccccc3)CC2)cc1,20.6µM*,8.0%,-9.6,0.0%,u,13.7%
O=C(NCc1ccccc1Cn1cccn1)c1cn[nH]c1-c1ccccc1,x,x,x,-1.5%,x,x
